A selection: hits, their analogues and other compounds. The true share with any hit is near 7.9%.
FMDV inh – antivirals against foot and mouth disease virus; hit rate 1.2% among 410,000; FMDV antiviral cell-based qHTS; AID 1159524; Potency, µM (titrated, usually from 57.9 µM), usual class: inhibitors; calls by dose curve; tested in HEK293T cells; further: read-out not given here; nearly all actives have a fitted effect of over 45% in size
HCV inh – blocks hepatitis C virus | Huh7.5.1 HCVcc-Cre infection, luciferase reporter, 44 h | Potency, µM (doses to about 41.8 µM), usual class: inhibitors | hit rate 3.4% among 340,000 | AID 651820; active means well fitted inhibition curve with a large enough effect; inconclusive means small, poorly fitted or top-dose-only effect, or another doubt; inactive means no such curve, though single readings can be large or run the other way
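Cells seeded at 1,000/well and cultured 4 h, then compounds added followed by HCVcc-Cre virus (~0.5 moi). After 44 h further culture, luciferase substrate was added, plates held 15 min at room temperature, and luminescence read for 15 sec.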
MARV entry inh – inhibitors of Marburg virus binding or cell entry; Potency, µM (series often up to 37.8 µM), most hits filed as inhibitors; hit rate 1.8% among 300,000; AID 540276; Marburg virus pseudotyped entry inhibition, cell reporter; calls by dose curve; tested in HEK293 cells
HCMV antiviral – human cytomegalovirus inhibition. hit rate 4.5% among 410,000. activity change, negative = inhibition, % at 57.5 µM. HFF cells, HCMV-luciferase reporter, 72 h; stronger effect = lower value; in the data active means activity change below about -60%; inconclusive means no clear call, values can overlap the other calls; inactive means above about -39%
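After 16 h attachment at 37C, HFF cells received test compound and HCMV-luciferase (1 PFU/cell); reporter luminescence read 72 h later, data normalized against buffer-only and known inhibitor Salinomycin.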
LASV entry inh – inhibitors of Lassa virus binding or cell entry. Lassa virus pseudotype entry inhibition, cell reporter. Potency, µM (series often up to 37.9 µM), hits mostly inhibitors. hit rate 1.2% among 300,000; calls by dose curve; tested in HEK293 cells; further: nearly all actives have a fitted effect of over 50% in size
Of the large screens only hits and unclear results are named; the others gave an inactive call.

O=C(Nc1ccc(O)cc1)c1cc2ccccc2c(=O)s1	HCV inh inconclusive, MARV entry inh inconclusive, HCMV antiviral -70.5
O=C(CCl)N(Cc1ccccc1)c1ccccc1	FMDV inh 22µM, HCV inh 5µM, MARV entry inh 16µM, HCMV antiviral -98, LASV entry inh inconclusive
Cc1onc(-c2ccccc2)c1C(=O)OCC(=O)Nc1ccc(OC(F)(F)F)cc1	FMDV inh inconclusive, HCV inh 11µM (no result: MARV entry inh, LASV entry inh)
COc1cc(NCc2ccccc2)c2ncn(C(C)C)c2c1	HCV inh 10µM (no result: MARV entry inh, LASV entry inh)
COc1ccc(S(=O)(=O)NCCc2ccccn2)cc1	LASV entry inh inconclusive
CCN(CC)C(=O)C1CCCN(C(=S)Nc2cccc3ccccc23)C1 (stereo unspecified)	none
Cc1cc(C(=O)Nc2ccccc2-c2nc(CNC(=O)c3cscn3)c(C)o2)c(C)o1	none (no result: HCV inh, MARV entry inh, HCMV antiviral, LASV entry inh)
O=C(N/C(=C/c1cccs1)C(=O)N1CCCCCC1)c1ccccc1	HCMV antiviral -98
COc1ccc(NC(=O)C2Cc3c(-c4ccccc4)ccnc3O2)cc1OC (stereo unspecified)	FMDV inh 35.5µM (no result: HCV inh, MARV entry inh, HCMV antiviral, LASV entry inh)
O=C(NCC(c1cccnc1)N1CCN(c2ccc(F)cc2)CC1)c1cccc(Cl)c1 (stereo unspecified)	FMDV inh 25.1µM, HCV inh 14.1µM, MARV entry inh inconclusive
Fc1ccc(CNCCc2ccccc2F)cc1	none
CCOCCc1nn2c(=O)cc(COC(=O)COc3ccccc3Cl)nc2s1	none (no result: HCV inh, MARV entry inh)
CC(C)CC(COCc1cccc(Cl)c1)N1CCN(C(=O)c2ccc(C(F)(F)F)cc2)CCC1=O (stereo unspecified)	FMDV inh inconclusive, MARV entry inh inconclusive, LASV entry inh 10.3µM
N#Cc1cc(Oc2ccccc2)c(-n2nnc3ccccc32)cc1C#N	none
Cc1cc(NS(=O)(=O)c2ccc(NC(=O)Cc3ccc([N+](=O)[O-])cc3)cc2)nc(C)n1	none
COc1ccc(S(=O)(=O)N2CCN(Cc3c[nH]c4ccccc34)CC2)cc1	none
Cc1c(C(=O)OC/C(O)=C(\C#N)c2nc3ccccc3[nH]2)oc2ccc(Br)cc12	none
COc1ccc(Br)cc1/C=N/NS(=O)(=O)c1ccccc1	HCMV antiviral -86.6 (no result: HCV inh, MARV entry inh, LASV entry inh)
COc1ccc(NS(=O)(=O)c2ccc(-c3cnc(C4CC4)o3)cc2)cc1Cl	LASV entry inh inconclusive (no result: HCV inh, MARV entry inh)
COc1ccc(NC(=O)C2Cc3c(-c4ccc(Cl)cc4)ccnc3O2)cn1 (stereo unspecified)	FMDV inh inconclusive, HCMV antiviral -81.9 (no result: HCV inh, MARV entry inh, LASV entry inh)
CNC(=S)N1N=C(c2ccc(OC)cc2)CC1c1ccc(N(C)C)cc1 (stereo unspecified)	HCV inh 11µM, MARV entry inh inconclusive, LASV entry inh inconclusive
CC(C)C(=O)N1CCN(c2nc(-c3ccccc3)c3c(c2C#N)CCCC3)CC1	FMDV inh inconclusive, HCV inh 6.3µM, MARV entry inh inconclusive, HCMV antiviral inconclusive, LASV entry inh inconclusive
FC(F)Sc1ccc(-n2cc(-c3ccccc3)[n+]3c2CCC3)cc1	FMDV inh inconclusive, HCV inh inconclusive
COc1cc(N(Cc2ccccc2)Cc2ccccc2)c2ncn(C(C)C)c2c1	HCV inh 11µM, HCMV antiviral -87 (no result: MARV entry inh, LASV entry inh)
Cn1c(=O)n(Cc2ccc(F)cc2)c(=O)c2c1nc1n2CCCN1C1CCCCC1	FMDV inh inconclusive, HCMV antiviral -67.1
CC(C)Cc1nc2cc(NS(=O)(=O)N(C)C)cc(C(=O)N3CC4(C)CC3CC(C)(C)C4)c2n1C (stereo unspecified)	none (no result: HCV inh, MARV entry inh, HCMV antiviral, LASV entry inh)
COc1cccc(NC(=O)c2sc(-n3nc(C)c(Cc4ccccc4Cl)c3C)nc2C)c1	FMDV inh inconclusive (no result: HCV inh)
O=C(CCc1nc(-c2ccccc2F)no1)Nc1ccc(Oc2ccccc2)cc1	FMDV inh inconclusive, HCV inh inconclusive, HCMV antiviral -63.7, LASV entry inh inconclusive
CCOC(=O)c1ccc(NC(=O)CCc2nc(-c3cccc(C)c3)no2)cc1	FMDV inh inconclusive, HCV inh 8.91µM
COc1ccc(C(=O)CN2CCN(CCN3C(=O)c4cccc5cccc(c45)C3=O)CC2)cc1	FMDV inh inconclusive, HCV inh 10µM (no result: MARV entry inh, LASV entry inh)
CC1CN=C(c2ccc(Cl)cc2)c2c3ccc(C(F)(F)F)cc3nn21 (stereo unspecified)	none (no result: FMDV inh, HCV inh, MARV entry inh, LASV entry inh)
CC1=C(c2ccc(C(C)C)cc2)S(=O)(=O)N=C1N1CCC(C(=O)NCCc2ccco2)CC1	none (no result: HCV inh, MARV entry inh)
Cn1c(OCc2cccnc2)nc2c1c(=O)n(Cc1ccc(Cl)cc1)c(=O)n2C	FMDV inh inconclusive, HCV inh 11.2µM, MARV entry inh inconclusive, HCMV antiviral inconclusive, LASV entry inh 16.4µM
Cc1cccc(C)c1OCC(=O)N(Cc1ccccc1F)C1CCS(=O)(=O)C1 (stereo unspecified)	none (no result: HCV inh)
CCCCc1ccc(S(=O)(=O)NCCc2ccncc2)cc1	HCV inh 11.2µM, HCMV antiviral -63.0, LASV entry inh inconclusive
Cc1ccc(-n2nnc(-c3nc(-c4cccs4)no3)c2N)c(C)c1	none (no result: HCV inh, MARV entry inh)
CN1C(=O)C(n2ccc3ccccc32)c2cccc(F)c21 (stereo unspecified)	none (no result: FMDV inh, HCV inh, MARV entry inh, LASV entry inh)
O=C1C2=C(Nc3ccccc3SC2c2c(F)cccc2Cl)c2ccccc21 (stereo unspecified)	none (no result: HCV inh)
Cc1ccc(Cl)cc1N1CCN(CCCNC(=O)c2nnc(Cc3cccc(Cl)c3)o2)CC1	FMDV inh inconclusive, MARV entry inh inconclusive, HCMV antiviral -102, LASV entry inh inconclusive (no result: HCV inh)
COc1cccc(-n2c(SCC(=O)Nc3ccc4c(c3)OCO4)nc3c([nH]c4ccccc43)c2=O)c1	none (no result: HCV inh, MARV entry inh)
CCN(CC)S(=O)(=O)c1cc(C)ccc1NC(=S)Nc1cccnc1	HCV inh 11.2µM, MARV entry inh 11.2µM, HCMV antiviral -68.8, LASV entry inh inconclusive
CN(CC(=O)Nc1ccc(Cl)c(C(F)(F)F)c1)C(=O)c1cc(-c2ccncc2)nc2ccccc12	FMDV inh 28.2µM, HCV inh inconclusive, MARV entry inh inconclusive
Cc1cc(C)cc(NC(c2cccc(Cl)c2)c2nnc(-c3ccccc3)o2)c1 (stereo unspecified)	MARV entry inh inconclusive (no result: HCV inh)
S=c1[nH]nc(COc2ccccc2)n1/N=C/c1ccc(Cl)cc1	LASV entry inh inconclusive
Cc1ncc2c(c1CNC(=O)c1cncs1)CCN(C(=O)c1ccc(C(F)(F)F)cc1)C2	none (no result: HCV inh, MARV entry inh, HCMV antiviral, LASV entry inh)
CCC(C)(C)NC(=O)Nc1cc(Cl)ccc1OC	HCV inh inconclusive, HCMV antiviral -61.5
Fc1ccc(-c2csc3ncnc(N4CCN(Cc5ccccc5)CC4)c23)cc1	FMDV inh inconclusive, HCMV antiviral inconclusive
COc1ccccc1OCCCCN1CCN(C(c2ccccc2)c2ccccc2)CC1	HCV inh 11.2µM, MARV entry inh inconclusive, HCMV antiviral inconclusive, LASV entry inh 18.4µM
COc1ccc2cc3c(N)nn(C(=O)c4ccc(Cl)c([N+](=O)[O-])c4)c3nc2c1	MARV entry inh inconclusive, HCMV antiviral -90.9
Cc1cccc(-c2nc3c(cnn3-c3ccccc3)c(=O)n2-c2cccc(Cl)c2)c1	LASV entry inh inconclusive (no result: HCV inh, MARV entry inh)
COc1ccc(S(=O)(=O)Nc2cc(Sc3ncn[nH]3)c(O)c3ccccc23)cc1	HCV inh 32µM, HCMV antiviral -78 (no result: FMDV inh, MARV entry inh, LASV entry inh)
COc1ccc(/C=C/C=C2C(=O)NC(=S)NC2=O)cc1	FMDV inh 40µM, HCV inh inconclusive, MARV entry inh inconclusive, LASV entry inh inconclusive
